Results on 11 compounds are retold here after the supplement of paper PMC9477273.

Each structure is given as a SMILES string.

In this assay the test system is DRIVER-selected RNA biosensor (aptazyme) pool. In words: maximum fold change of ribozyme cleavage across biosensor pool versus no-compound control; higher = stronger biosensor response (ligand inhibits cleavage). The conditions noted are these: 10 µM. The gist of the method:
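A pool of 1,730 ribozyme biosensors, resynthesized on an array, was transcribed with T7 at 37°C for 15–30 min in 9 mM rNTPs, with one compound present at a final 10 µM (added from a 10x DMSO stock). Reverse transcription followed at 50°C, and the cleaved and uncleaved products were PCR-barcoded and counted by Illumina sequencing. The reported fold change of cleavage is the highest value across all biosensors, taken as the ratio of cleaved:uncleaved read fractions relative to a no-compound condition and corrected with reference sequences.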
For `CCOc1cc(CNc2ncc(-c3ccc(Br)cc3)n2C)ccc1O`, the maximum fold change stood at 2.06.
For `CCOC(=O)c1sc2nc(C)nc(NCc3ccccc3OC)c2c1C` the value was 4.59.
For `CCCCOc1ccc(CNC2=NS(=O)(=O)C(c3ccc(C(C)C)cc3)=C2C)cc1`, the maximum fold change was 3.52.
With `CC12CCC(C(=O)O)(c3nc4ccc5ncccc5c4nc31)C2(C)C` (stereo unspecified) the figure was 2.74.
With `CCN1CCN(C(=O)c2cc(C)nn2-c2ccccc2)CC1` the figure was 2.67; with `CCN(Cc1ccccc1)Cc1csc(C)c1C`, 3.07; with `Cc1ccc(C)c(Cn2c(C)c(CNCc3ccc(Cl)cc3)c(C(=O)O)c2C)c1`, 2.54.
As to `Cc1c(CNC2CCCc3ccccc32)c(C(=O)O)c(C)n1Cc1ccc(F)cc1` (stereo unspecified), the maximum fold change stood at 2.39.
For `CCOC(=O)c1cnc2c(C)c(Cl)ccc2c1NCc1ccco1` the value was 6.11; for `Cc1ccccc1-c1nnc(SCC(=O)N2CCC(C)CC2)o1`, 1.91; for `COc1ccc(-c2cn3c(C)c(C(=O)NCCCOC(C)C)sc3n2)cc1`, 2.79.
